Records with an inconclusive call do not appear. Calls of active or inactive are those of the source. Unless noted, calls come from the whole dose curve; as a rule, active = well fitted curve in the direction sought with a large enough effect; inconclusive = small, poorly fitted or top-dose-only effect, or another doubt; inactive = no such curve, though single readings can be large; an effect the other way counts as inactive or inconclusive.
Columns and labels:
[1] = target: Catechol O-methyltransferase (Homo sapiens) (UniProt P21964); assay: Confirmatory Screen for Target Class Profiling of Small Molecule Inhibitors of Methyltransferases (AID 1745852; calls by dose curve; note: potency is the fitted concentration of half-maximal effect; for activity change, negative = inhibition: % is set by controls: 0 for no effect and ±100 for the full control effect); conditions: MTase-Glo luminescence, SAH detection, recombinant enzyme; measured here: COMT max response; stronger effect = lower value
[2] = target: Guanidinoacetate N-methyltransferase (Homo sapiens) (UniProt Q14353); assay: as above; conditions: MTase-Glo luminescence, SAH detection, recombinant enzyme; activity change, negative = inhibition: at 57.3 µM (top of the series) unless noted
[3] = target: Nicotinamide N-methyltransferase (Homo sapiens) (UniProt P40261); assay: as above; conditions: MTase-Glo luminescence, SAH detection, recombinant enzyme; measured here: NNMT max response; stronger effect = lower value
[4] = target: Phenylethanolamine N-methyltransferase (Homo sapiens) (UniProt P11086); assay: as above; conditions: MTase-Glo luminescence, SAH detection, recombinant enzyme; measured here: PNMT max response; stronger effect = lower value
[5] = target: Glutathione peroxidase 1 (Homo sapiens) (UniProt P07203); assay: Primary qHTS Assay for Inhibitors of Recombinant Selenoprotein Glutathione Peroxidase 1 (GPX1) (AID 1845191); conditions: recombinant GPX1, GR-coupled NADPH fluorescence, 15 min; series mostly up to 27.7 µM; note: nearly all actives have a fitted effect of over 65% in size
Method in brief: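 GR-coupled assay: compounds preincubated 30 min at room temperature with GPX1, then reaction started with CHP; final 10 nM GPX1, 1 mM GSH, 0.5 mM CHP, 0.5 mM NADPH, 100 nM GR, 0.01% BSA, pH 7.5 Tris buffer. NADPH fluorescence (340/450 nm) read at 0 and 15 min.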

[6] = target: Phospholipid hydroperoxide glutathione peroxidase GPX4 (Homo sapiens) (UniProt P36969); assay: Primary qHTS Assay for Inhibitors of Recombinant Selenoprotein Glutathione Peroxidase 4 (GPX4) (AID 1845192); conditions: recombinant GPX4, GR-coupled NADPH fluorescence, 15 min; series mostly up to 27.8 µM; note: nearly all actives have a fitted effect of over 65% in size; for activity change, negative = inhibition: % is set by controls: 0 for no effect and ±100 for the full control effect
Method in brief: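 GR-coupled assay: recombinant GPX4 preincubated 30 min with compound at room temperature; final 200 nM GPX4, 1 mM GSH, 0.5 mM cumene hydroperoxide, 0.5 mM NADPH, 100 nM GR, 0.01% BSA, pH 7.5 Tris. NADPH fluorescence (340/450 nm) read at 0 and 15 min.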

[7] = target: Luciferin 4-monooxygenase (Photinus pyralis) (UniProt P08659); assay: Primary firefly luciferase (FLuc) qHTS assay for identification of artifact compounds. (AID 1845220); conditions: purified firefly luciferase, luminescence, 5 min; series mostly up to 54.1 µM; note: nearly all actives have a fitted effect of over 60% in size;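 for activity change, negative = inhibition: plate controls were DMSO vehicle for no effect and no enzyme for full effect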
Method in brief: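 Enzymatic FLuc inhibition assay: compounds pre-exposed to luciferin/ATP (10 uM each) for 15 min, then purified P. pyralis enzyme at 10 nM added. Read-out: luminescence at 5 min.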

[8] = Primary fluorescence-based thiol-reactive (MSTI) qHTS assay for identification of artifact compounds. (AID 1845221); conditions: MSTI thiol-reactivity probe, 1 h; series mostly up to 53.8 µM; note: nearly all actives have a fitted effect of over 65% in size; note: potency is the fitted concentration of half-maximal effect
Method in brief: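 Reactivity toward the thiol probe MSTI (4 uM) is scored by fluorescence at Ex/Em 525/598 nm after 1 h at room temperature. Acetyl-MSTI and MSTI define the activity scale.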

[9] = target: Rap guanine nucleotide exchange factor 3 (Homo sapiens) (UniProt O95398); assay: Confirmatory qHTS for agonist of cAMP-regulated guanine nucleotide exchange factor 3 (EPAC1) (AID 1645881); conditions: EPAC1 Rap1B BODIPY-GDP exchange fluorescence, 100% = cAMP control response; series mostly up to 154 µM;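 note: EPAC1 catalysed release of BODIPY-GDP from Rap1B seen as fluorescence loss; nearly all actives have a fitted effect of over 75% in size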
[10] = target: Rap guanine nucleotide exchange factor 4 (Homo sapiens) (UniProt Q8WZA2); assay: Confirmatory qHTS for agonist of cAMP-regulated guanine nucleotide exchange factor 4 (EPAC2) (AID 1645884); conditions: EPAC2 GEF activity, Rap1B-BODIPY-GDP fluorescence, percent relative to cAMP agonist control; series mostly up to 154 µM;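 note: nucleotide exchange releases bodipy-GDP from Rap1 and this lowers its fluorescence; % is set by controls: 0 for no effect and ±100 for the full control effect; nearly all actives have a fitted effect of over 65% in size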
[11] = target: Rap guanine nucleotide exchange factor 4 (Homo sapiens) (UniProt Q8WZA2); assay: Confirmatory qHTS for antagonist of cAMP-regulated guanine nucleotide exchange factor 4 (EPAC2) (AID 1645885); conditions: EPAC2 Rap1B-BODIPY-GDP exchange fluorescence, biochemical; series mostly up to 12.7 µM; note: nearly all actives have a fitted effect of over 25% in size; for activity change, negative = inhibition: % is set by controls: 0 for no effect and ±100 for the full control effect
[12] = target: Rap guanine nucleotide exchange factor 3 (Homo sapiens) (UniProt O95398); assay: Counterscreen qHTS for antagonist of cAMP-regulated guanine nucleotide exchange factor 3 (EPAC1) (AID 1645888); conditions: Rap1B-BODIPY-GDP nucleotide exchange, fluorescence; series mostly up to 154 µM;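 note: fluorescence loss as bound BODIPY-GDP is released from Rap1B; % of control where 0% means no effect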
Method in brief: (§1)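 Rap1B–BODIPY-GDP (250 nM) with 50 uM GDP; compounds pin-transferred to 9.74 nM–152 uM final (activator) or from 7.32 nM upwards (inhibitor). Fluorescence Ex/Em 480/540 nm read at 5 and 30 min, then after adding cAMP or buffer, at room temperature.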

[13] = target: Rap guanine nucleotide exchange factor 3 (Homo sapiens) (UniProt O95398); assay: Counterscreen qHTS for agonist of cAMP-regulated guanine nucleotide exchange factor 3 (EPAC1) (AID 1645889); conditions: EPAC1 Rap1B-BODIPY-GDP exchange, fluorescence; series mostly up to 154 µM; note: % of control where 0% means no effect; nearly all actives have a fitted effect of over 40% in size
Method in brief: as §1

Chain of Glutathione peroxidase 1 (Homo sapiens) (P07203 whole entry, looked up): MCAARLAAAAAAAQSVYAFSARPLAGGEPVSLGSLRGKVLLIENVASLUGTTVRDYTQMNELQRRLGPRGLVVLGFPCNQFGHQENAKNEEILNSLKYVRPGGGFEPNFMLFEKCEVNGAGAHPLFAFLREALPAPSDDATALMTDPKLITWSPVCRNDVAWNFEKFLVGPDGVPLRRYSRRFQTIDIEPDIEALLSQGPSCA
Chain of Rap guanine nucleotide exchange factor 4 (Homo sapiens) (Q8WZA2 whole entry, looked up): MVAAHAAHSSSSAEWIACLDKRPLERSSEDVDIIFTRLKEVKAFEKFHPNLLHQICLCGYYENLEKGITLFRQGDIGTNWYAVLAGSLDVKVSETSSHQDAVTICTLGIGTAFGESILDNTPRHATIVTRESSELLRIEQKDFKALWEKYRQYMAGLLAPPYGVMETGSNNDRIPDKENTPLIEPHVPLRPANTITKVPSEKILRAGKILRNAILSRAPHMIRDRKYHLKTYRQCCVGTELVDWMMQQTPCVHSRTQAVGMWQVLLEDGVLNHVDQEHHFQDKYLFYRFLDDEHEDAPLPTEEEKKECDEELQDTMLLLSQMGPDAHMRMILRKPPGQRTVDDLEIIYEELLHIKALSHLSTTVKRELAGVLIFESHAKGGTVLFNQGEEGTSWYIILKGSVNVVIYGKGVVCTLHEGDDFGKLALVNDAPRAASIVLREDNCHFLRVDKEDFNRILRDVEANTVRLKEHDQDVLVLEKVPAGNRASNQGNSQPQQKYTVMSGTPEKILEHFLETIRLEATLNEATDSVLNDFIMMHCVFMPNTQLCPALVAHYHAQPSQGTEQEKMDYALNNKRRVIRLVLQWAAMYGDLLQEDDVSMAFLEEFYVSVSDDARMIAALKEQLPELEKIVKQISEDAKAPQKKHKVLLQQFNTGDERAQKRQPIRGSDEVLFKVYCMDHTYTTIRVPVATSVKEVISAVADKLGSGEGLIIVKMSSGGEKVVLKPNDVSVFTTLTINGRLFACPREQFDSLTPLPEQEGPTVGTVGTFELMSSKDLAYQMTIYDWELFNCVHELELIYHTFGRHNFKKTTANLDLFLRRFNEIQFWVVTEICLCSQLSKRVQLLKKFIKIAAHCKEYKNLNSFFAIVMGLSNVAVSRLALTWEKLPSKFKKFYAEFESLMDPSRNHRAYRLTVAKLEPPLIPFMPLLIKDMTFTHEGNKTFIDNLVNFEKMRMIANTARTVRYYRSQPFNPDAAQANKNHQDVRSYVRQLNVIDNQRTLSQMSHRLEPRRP
Chain of Phospholipid hydroperoxide glutathione peroxidase GPX4 (Homo sapiens) (P36969 whole entry, looked up): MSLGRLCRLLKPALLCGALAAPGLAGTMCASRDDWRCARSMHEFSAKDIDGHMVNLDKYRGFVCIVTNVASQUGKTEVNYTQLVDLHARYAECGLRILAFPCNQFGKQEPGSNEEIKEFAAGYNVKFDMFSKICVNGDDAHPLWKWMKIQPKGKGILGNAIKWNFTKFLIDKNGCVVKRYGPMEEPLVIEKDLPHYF
Chain of Catechol O-methyltransferase (Homo sapiens) (P21964 whole entry, looked up): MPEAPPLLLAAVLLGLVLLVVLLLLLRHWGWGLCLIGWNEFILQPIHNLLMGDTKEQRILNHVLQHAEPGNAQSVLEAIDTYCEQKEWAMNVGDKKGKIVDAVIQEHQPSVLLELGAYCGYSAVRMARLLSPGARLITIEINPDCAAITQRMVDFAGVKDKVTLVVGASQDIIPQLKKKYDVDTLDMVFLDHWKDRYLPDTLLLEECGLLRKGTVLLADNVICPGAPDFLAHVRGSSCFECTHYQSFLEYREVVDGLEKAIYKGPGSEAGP
Chain of Phenylethanolamine N-methyltransferase (Homo sapiens) (P11086 whole entry, looked up): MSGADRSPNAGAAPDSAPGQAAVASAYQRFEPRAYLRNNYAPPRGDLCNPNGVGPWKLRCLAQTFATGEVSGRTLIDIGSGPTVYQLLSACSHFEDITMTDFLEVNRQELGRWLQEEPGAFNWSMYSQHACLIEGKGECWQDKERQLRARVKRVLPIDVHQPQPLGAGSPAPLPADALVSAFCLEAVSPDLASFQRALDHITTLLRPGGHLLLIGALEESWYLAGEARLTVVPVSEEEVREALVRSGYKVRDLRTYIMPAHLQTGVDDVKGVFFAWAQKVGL
Chain of Rap guanine nucleotide exchange factor 3 (Homo sapiens) (O95398 whole entry, looked up): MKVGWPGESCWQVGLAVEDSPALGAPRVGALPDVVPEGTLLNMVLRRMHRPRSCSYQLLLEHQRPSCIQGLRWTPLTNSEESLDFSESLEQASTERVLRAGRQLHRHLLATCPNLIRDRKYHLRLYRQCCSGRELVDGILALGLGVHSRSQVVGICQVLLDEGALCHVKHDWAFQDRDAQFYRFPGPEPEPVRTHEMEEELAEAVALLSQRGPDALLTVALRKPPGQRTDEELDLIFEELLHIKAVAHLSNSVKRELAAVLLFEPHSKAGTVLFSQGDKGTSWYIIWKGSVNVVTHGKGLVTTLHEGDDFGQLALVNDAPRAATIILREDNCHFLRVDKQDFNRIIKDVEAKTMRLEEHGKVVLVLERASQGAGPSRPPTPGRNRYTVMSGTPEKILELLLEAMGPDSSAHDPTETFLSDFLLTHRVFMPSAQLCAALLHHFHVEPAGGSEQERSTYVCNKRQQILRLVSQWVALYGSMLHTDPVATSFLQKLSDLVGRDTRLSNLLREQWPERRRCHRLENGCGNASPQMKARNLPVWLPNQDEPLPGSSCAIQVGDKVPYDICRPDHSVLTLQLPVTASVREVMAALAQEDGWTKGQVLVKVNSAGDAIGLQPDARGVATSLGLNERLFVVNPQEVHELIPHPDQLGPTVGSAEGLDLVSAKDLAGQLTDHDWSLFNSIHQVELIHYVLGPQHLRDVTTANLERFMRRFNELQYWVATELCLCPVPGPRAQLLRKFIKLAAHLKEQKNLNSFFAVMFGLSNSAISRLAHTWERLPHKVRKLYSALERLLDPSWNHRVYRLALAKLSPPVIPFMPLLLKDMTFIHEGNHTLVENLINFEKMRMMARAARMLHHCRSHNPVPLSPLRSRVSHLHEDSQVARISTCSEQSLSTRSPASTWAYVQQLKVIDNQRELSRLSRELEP
Chain of Nicotinamide N-methyltransferase (Homo sapiens) (P40261 whole entry, looked up): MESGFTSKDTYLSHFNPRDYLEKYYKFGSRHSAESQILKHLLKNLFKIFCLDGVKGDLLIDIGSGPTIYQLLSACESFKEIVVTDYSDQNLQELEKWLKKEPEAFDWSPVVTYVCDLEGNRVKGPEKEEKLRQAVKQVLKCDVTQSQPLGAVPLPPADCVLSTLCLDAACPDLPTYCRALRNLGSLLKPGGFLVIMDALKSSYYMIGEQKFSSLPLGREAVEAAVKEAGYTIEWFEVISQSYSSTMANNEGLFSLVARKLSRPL

Compound	activity [1]	activity change, negative = inhibition [2]	activity [3]	activity [4]	Potency [5]	Potency [6]	Potency [7]	Potency [8]	outcome [9]	outcome [10]	outcome [11]	outcome [12]	outcome [13]	Potency [2]
O=C(O)CCc1ccc(NCc2cccc3c2CCCN3CCOc2ccccc2)cc1F	-3.27%	-0.799%	-32.3%	-5.97%	inactive	inactive	inactive	1.5 µM (active)						
C=C1C(=O)O[C@@H]2CC(C)=C([C@@H](C)CCCOC(C)=O)[C@@H](O)[C@H]12	-78.5%	1.58%	-0.922%	-2.38%	inactive	inactive	inactive	16.5 µM (active)						
Cc1cc(C)c2nc(-c3ccccn3)cc(C(=O)Nc3ccc(S(=O)(=O)Nc4onc(C)c4C)cc3)c2c1					inactive				inactive	inactive	inactive; activator; fitted 7.5686 uM	inactive		
C=C(C(=O)O)[C@@H]1CC[C@H](C)[C@@H]2CC(=O)C(C)=C2C1	-63.8%	1.33%	-2.63%	-9%	inactive	inactive	inactive	21.2 µM (active)						
CC(=O)OC/C(=C/C(=O)O)CC[C@@H]1C(CO)=CC[C@@H]2C(C)(C)CCC[C@@]12C	-82.3%	-4.99%	-8.71%	-5.03%	inactive	inactive	inactive							
C=CC(C)(O)CC/C=C(\C)COC1O[C@H](CO)[C@@H](O)[C@H](O)[C@H]1O (stereo not given in full)	-76.9%	-6.43%	-3.25%	-3.19%	inactive	inactive	inactive	2.93 µM (active)						
C[C@@H]1O[C@@H](OC[C@H]2O[C@@H](OCc3ccccc3)[C@H](O)[C@@H](O)[C@@H]2O)[C@H](O)[C@H](O)[C@H]1O	-64.3%	-3.1% [at 29.8 µM]	-3.31%	-2.48%	inactive	inactive	inactive	5.19 µM (active)						
O=C(/C=C/c1ccc(O)cc1)OC[C@@]1(O)C=C[C@@H]2C(C(=O)O)=CO[C@@H](O[C@@H]3O[C@H](CO)[C@@H](O)[C@H](O)[C@H]3O)[C@@H]21	-58.3%	0.0203% [at 29.8 µM]	-1.35%	0.204%	inactive	inactive	inactive	5.19 µM (active)						
COc1cc(/C=C/C(=O)O[C@H]2[C@@H]3C=CO[C@@H](O[C@@H]4O[C@H](CO)[C@@H](O)[C@H](O)[C@H]4O)[C@@H]3[C@@]3(CO)O[C@@H]23)ccc1O	-66.9%	0% [at 29.8 µM]	1.36%	-3.15%	inactive	inactive	inactive							
C=C(C(=O)O)[C@H]1C[C@]2(C)C(=O)CC[C@]23O[C@H]1C[C@@H]3C	-84.1%	-1.21%	-2.06%	-0.38%	inactive	inactive	inactive							
CC(=O)OC1CC(=O)C2(C)C3CC4=C(OC(C)CC4=O)OC3(C)CCC2C1(C)C (stereo not given)	-40.9%	0.0637% [at 29.8 µM]	-81.2%	0.0652%	inactive	inactive	inactive	11.6 µM (active)						
CC(C)N(CCCNC(=O)Nc1ccc(C(C)(C)C)cc1)C[C@H]1O[C@@H](n2ccc3c(N)ncnc32)[C@H](O)[C@@H]1O	-14.9%	-7.92%	-18.1%	-18.6%	inactive	inactive	inactive	inactive						
CC1=C2CC3C(CCC3(C)O)C(C)(O)CC2OC1=O (stereo not given)	-78.6%	0%	0%	0%	inactive	inactive	inactive	23.8 µM (active)						
CCOc1ccc(-c2cc(NC(=O)c3c(F)cccc3F)c(C(=O)O)s2)cc1	-2.79%	0.993%	-5.18%	-2.03%	inactive	inactive		inactive	inactive	inactive	inactive	inactive	inactive	
CC1(C)CC[C@]2(C(=O)O[C@@H]3O[C@H](CO)[C@@H](O)[C@H](O)[C@H]3O)CC[C@]3(C)C(=CCC4[C@@]5(C)C[C@@H](O)[C@H](O)[C@@](C)(CO)C5[C@H](O)C[C@]43C)C2[C@@H]1O (stereo not given in full)	-79.3%	0% [at 19.1 µM]	4%	3.8%	inactive	inactive	inactive	3.16 µM (active)						
CC1=CC(=O)C(=C(C)C)CC2C(C)(O)CCC12O (stereo not given)	-81.2%	0.373%	2.29%	1.07%	inactive	inactive	inactive							
CC(C)(O)C1CC=C(C(=O)OC[C@H]2O[C@@H](Oc3cc(C(=O)O)cc(O)c3O)[C@H](O)[C@@H](O)[C@@H]2O)CC1 (stereo not given in full)	-82.4%	-6.92% [at 29.8 µM]	-6.11%	-6.07%	inactive	inactive	inactive							
CC1(C)C2CCC1(C)C(OC(=O)C(O)(CC(=O)O)CC(=O)O)C2 (stereo not given)	-73.1%	0%	1.63%	2.73%	inactive	inactive	inactive							
C=Cc1cc2oc(-c3ccc(O)c(F)c3)nc2cc1O	-57%		-39.5%	-56.3%										30.4 µM (active)
COc1c2c(c(C)c3c1C(=O)OC3)OC1(C)CC(O)C34OC(OC)(CC(O)C3(C)C1C2)OC4(C)C (stereo not given)	-15%	-2.68% [at 29.8 µM]	-8.14%	-5.39%	inactive	inactive	inactive							

Reference: PubChem BioAssay (NCATS)
